Experimental data: the supplement of paper PMC11732987, “Enantioselective OTUD7B fragment discovery through chemoproteomics screening and high-throughput optimisation” (Communications Chemistry, 2025)

How the values were obtained:
Test in all cases: log2 ratio of Biotin-Ahx-Ub-VS probe labelling (fragment/DMSO); higher = less target engagement (more negative = stronger competition), active = hit call of the paper (q ≤ 0.05, log2 ratio ≤ -1)
Details in all cases: compound concentration: 200 uM; treatment time: 3 h
[1] = molecular target: USP34 (UniProt Q70CQ2)
How it was run: (§1)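 The table lists average log2 ratios of fragment over vehicle, from an unpaired t-test on global-median-normalised Spectronaut label-free quantities. Proteins with ≥2 unique peptides were used. Samples were HEK293T lysate (495 µg) treated in triplicate with fragment at 200 µM or vehicle for 3 h, then with Biotin-Ahx-Ub-VS (0.5 µM final) for 1 h, with labelled DUBs NeutrAvidin-enriched and run by diaPASEF LC-MS/MS.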

[2] = molecular target: T1, USP36 (UniProt Q9P275)
T1 sequence (whole entry): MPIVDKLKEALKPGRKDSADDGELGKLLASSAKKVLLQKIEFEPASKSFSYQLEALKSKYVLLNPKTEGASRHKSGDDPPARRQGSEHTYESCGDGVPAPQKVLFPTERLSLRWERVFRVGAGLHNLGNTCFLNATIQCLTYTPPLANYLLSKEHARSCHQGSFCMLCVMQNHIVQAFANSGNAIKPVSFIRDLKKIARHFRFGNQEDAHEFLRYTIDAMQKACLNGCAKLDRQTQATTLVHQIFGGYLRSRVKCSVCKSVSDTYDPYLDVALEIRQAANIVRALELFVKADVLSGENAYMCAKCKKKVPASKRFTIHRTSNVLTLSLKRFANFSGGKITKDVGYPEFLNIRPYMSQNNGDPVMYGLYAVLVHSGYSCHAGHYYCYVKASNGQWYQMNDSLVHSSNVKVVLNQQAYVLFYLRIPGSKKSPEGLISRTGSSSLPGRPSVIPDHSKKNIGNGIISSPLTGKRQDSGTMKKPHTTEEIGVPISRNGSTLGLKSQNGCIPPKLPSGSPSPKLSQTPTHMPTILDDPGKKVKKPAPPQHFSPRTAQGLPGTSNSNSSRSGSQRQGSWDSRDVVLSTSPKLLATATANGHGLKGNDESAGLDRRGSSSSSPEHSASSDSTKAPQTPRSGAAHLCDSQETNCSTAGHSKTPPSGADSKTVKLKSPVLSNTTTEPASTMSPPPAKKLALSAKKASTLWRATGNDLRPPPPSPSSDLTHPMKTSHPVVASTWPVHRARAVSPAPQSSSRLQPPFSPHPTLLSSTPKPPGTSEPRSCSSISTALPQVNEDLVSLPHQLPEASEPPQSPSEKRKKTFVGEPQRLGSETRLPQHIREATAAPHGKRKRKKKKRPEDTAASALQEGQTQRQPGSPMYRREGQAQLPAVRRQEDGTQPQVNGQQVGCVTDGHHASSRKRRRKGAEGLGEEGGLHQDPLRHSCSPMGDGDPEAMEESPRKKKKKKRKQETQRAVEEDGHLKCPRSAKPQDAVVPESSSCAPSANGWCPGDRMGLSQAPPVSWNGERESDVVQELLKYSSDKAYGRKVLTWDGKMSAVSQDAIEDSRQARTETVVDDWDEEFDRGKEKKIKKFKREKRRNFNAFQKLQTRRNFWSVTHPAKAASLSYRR
How it was run: as §1

[3] = molecular target: T2, USP38 (UniProt Q8NB14)
T2 sequence (whole entry): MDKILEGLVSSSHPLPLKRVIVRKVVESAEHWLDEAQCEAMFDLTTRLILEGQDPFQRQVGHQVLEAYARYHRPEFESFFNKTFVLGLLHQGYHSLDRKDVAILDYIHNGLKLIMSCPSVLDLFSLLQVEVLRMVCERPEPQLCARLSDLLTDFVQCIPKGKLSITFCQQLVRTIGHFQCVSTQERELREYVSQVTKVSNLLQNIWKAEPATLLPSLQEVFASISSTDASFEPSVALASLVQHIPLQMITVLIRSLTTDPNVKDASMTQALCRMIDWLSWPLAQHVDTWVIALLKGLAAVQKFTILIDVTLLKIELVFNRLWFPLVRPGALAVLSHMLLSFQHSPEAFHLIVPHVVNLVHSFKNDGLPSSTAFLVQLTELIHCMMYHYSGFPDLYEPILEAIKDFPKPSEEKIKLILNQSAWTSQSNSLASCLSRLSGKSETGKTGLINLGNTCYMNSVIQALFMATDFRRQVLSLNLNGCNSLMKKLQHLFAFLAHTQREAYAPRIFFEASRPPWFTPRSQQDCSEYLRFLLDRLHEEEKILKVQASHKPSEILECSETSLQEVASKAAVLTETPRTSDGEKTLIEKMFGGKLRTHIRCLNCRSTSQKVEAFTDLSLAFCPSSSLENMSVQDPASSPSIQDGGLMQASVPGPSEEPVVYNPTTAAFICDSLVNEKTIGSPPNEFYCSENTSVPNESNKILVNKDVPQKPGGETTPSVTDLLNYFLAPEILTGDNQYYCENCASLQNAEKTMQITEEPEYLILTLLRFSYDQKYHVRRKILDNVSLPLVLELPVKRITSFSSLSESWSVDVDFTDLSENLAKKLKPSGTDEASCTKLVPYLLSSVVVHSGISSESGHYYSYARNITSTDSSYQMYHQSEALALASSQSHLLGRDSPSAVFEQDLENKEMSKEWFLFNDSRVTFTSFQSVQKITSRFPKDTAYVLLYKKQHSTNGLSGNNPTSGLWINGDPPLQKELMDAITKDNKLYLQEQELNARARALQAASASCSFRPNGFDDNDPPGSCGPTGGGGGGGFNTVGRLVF
How it was run: as §1

[4] = molecular target: T3, USP39 (UniProt Q53GS9)
T3 sequence (whole entry): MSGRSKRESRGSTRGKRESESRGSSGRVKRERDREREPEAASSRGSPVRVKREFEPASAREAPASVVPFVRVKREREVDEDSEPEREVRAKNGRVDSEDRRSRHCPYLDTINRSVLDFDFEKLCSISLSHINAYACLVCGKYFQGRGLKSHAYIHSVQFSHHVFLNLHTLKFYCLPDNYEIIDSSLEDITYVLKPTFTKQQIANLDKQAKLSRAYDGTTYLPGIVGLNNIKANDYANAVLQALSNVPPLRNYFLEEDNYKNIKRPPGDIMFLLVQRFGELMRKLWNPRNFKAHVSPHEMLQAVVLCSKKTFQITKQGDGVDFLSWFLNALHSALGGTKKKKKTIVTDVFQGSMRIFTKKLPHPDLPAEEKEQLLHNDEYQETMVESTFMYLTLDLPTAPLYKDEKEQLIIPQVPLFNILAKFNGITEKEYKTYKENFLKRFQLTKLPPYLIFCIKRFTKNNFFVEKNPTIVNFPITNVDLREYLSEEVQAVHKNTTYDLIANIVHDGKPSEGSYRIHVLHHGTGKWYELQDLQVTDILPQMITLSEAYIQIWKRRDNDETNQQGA
How it was run: as §1

[5] = molecular target: T4, USP4 (UniProt Q13107)
T4 sequence (whole entry): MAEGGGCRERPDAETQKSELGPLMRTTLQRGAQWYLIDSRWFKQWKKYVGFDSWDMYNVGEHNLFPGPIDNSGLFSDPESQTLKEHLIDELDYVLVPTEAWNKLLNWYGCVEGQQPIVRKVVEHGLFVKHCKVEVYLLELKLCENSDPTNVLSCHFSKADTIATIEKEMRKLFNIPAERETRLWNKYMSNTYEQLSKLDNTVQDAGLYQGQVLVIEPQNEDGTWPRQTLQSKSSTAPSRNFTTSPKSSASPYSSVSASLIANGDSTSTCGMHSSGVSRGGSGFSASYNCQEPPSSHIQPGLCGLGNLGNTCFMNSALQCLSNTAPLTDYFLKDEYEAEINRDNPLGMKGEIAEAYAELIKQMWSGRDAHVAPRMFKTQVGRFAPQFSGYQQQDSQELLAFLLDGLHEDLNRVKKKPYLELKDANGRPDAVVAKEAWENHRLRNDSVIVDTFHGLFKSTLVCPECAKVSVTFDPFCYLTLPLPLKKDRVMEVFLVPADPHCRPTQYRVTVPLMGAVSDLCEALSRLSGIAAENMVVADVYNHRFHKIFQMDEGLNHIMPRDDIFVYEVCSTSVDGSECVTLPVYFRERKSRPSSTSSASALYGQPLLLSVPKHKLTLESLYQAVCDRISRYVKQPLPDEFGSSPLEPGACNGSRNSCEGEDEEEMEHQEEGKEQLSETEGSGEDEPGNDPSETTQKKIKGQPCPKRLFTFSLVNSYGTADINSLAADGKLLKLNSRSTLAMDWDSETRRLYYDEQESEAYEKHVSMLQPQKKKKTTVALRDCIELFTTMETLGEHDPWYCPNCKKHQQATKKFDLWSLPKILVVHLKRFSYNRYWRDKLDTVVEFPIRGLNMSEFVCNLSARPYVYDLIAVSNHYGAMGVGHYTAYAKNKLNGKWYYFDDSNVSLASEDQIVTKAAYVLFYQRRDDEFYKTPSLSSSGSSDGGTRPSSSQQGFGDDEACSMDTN
How it was run: as §1

Measured: log2 ratio of Biotin-Ahx-Ub-VS probe labelling

Sequence of USP34 (Q70CQ2 whole entry, the tested form may be a part): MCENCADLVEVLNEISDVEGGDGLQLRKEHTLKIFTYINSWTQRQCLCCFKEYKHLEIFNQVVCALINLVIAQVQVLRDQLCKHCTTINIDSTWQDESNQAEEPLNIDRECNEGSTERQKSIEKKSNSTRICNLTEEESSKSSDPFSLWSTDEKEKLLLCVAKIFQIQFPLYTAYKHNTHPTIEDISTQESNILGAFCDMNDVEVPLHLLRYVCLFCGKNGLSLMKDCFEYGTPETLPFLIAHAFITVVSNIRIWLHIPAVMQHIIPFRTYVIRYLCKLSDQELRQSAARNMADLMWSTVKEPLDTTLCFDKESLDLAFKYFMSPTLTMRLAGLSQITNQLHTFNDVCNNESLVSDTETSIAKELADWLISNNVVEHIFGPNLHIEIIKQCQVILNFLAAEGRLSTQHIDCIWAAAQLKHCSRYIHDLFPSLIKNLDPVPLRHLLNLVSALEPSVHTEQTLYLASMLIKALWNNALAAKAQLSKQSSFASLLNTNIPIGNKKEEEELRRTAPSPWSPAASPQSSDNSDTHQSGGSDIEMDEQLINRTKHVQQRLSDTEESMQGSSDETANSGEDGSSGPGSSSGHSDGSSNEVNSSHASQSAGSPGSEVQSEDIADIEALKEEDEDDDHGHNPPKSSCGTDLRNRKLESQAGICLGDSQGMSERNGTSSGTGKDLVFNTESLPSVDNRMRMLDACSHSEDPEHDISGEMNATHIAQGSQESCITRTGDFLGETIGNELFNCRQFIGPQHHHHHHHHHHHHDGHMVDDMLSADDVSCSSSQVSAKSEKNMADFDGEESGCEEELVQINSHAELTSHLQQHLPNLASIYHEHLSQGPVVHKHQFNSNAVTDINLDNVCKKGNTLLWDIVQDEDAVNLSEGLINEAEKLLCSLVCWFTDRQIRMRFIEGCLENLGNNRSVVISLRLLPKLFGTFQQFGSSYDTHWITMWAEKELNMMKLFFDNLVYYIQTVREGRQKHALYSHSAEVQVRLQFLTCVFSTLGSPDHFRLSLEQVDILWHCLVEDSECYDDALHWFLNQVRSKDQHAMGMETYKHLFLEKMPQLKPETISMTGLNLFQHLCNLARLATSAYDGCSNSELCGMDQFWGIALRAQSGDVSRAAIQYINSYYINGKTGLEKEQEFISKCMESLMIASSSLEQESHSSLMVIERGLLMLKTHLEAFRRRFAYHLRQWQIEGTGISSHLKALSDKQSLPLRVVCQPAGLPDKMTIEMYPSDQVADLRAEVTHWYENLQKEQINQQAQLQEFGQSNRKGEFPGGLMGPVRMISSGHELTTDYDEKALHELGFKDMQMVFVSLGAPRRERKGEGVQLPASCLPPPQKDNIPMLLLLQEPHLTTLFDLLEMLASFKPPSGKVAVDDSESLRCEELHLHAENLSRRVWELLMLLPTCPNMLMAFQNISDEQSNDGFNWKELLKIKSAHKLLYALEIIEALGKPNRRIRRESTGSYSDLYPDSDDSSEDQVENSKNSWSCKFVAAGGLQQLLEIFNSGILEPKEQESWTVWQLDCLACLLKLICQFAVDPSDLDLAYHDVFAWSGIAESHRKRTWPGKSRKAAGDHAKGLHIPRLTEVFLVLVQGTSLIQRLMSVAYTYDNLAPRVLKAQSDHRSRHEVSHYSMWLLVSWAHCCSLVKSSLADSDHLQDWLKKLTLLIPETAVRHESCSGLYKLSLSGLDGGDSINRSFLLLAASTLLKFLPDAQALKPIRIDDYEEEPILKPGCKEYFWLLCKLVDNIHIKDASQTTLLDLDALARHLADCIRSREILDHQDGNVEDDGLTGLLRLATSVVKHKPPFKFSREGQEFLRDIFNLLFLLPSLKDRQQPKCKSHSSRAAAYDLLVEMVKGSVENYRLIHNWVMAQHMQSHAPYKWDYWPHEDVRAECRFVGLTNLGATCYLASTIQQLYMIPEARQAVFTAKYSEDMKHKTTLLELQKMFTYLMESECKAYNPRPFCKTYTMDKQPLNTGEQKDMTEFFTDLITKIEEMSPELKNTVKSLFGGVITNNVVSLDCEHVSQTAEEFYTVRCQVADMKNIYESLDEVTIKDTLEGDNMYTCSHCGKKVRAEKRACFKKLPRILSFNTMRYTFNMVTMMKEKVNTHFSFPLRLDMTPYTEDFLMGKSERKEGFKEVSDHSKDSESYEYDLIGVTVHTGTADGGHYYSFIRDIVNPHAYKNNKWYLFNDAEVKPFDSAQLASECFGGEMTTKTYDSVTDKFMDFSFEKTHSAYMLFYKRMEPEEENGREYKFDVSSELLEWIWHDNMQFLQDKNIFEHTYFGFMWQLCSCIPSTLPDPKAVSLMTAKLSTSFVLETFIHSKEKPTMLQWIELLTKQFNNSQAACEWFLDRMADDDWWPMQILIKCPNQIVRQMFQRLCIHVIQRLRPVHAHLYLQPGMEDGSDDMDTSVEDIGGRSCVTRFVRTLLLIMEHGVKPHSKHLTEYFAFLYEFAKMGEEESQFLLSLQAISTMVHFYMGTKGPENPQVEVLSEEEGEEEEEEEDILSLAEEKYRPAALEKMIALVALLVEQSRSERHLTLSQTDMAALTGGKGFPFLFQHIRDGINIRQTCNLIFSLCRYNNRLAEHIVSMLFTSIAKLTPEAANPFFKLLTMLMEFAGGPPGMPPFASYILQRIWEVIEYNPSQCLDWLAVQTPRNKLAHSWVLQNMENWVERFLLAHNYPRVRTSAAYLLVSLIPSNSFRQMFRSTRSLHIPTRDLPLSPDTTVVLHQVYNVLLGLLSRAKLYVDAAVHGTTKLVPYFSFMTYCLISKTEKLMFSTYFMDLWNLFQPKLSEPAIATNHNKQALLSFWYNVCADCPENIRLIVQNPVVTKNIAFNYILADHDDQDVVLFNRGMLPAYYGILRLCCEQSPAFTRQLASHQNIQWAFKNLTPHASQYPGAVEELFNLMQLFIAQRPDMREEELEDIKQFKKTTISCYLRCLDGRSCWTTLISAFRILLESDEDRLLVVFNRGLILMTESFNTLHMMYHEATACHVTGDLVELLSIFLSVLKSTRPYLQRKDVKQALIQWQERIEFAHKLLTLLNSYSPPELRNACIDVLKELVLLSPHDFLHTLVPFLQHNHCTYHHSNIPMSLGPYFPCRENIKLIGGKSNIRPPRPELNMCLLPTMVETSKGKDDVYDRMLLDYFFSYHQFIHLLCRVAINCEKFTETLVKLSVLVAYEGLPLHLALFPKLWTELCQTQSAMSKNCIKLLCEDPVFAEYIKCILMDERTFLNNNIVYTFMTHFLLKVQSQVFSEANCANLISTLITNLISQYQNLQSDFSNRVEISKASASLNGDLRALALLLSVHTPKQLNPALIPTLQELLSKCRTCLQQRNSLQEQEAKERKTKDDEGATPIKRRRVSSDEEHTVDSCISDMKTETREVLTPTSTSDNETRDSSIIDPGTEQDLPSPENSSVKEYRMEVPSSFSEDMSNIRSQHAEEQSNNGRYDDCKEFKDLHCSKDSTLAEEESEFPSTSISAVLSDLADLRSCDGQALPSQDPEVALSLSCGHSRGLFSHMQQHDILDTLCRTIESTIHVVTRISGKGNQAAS

N#Cc1ccccc1N1CCN(C(=O)CCl)CC1
inactive: [1] -0.549 | [2] -0.232 | [3] -0.312 | [4] 0.399 | [5] -0.61
